Among the data in PubChem BioAssay are z-score and composite z-score values, retold here.

The structures appear in SMILES notation. Values joined by “and” are separate entries in the source; they are usually repeats but may differ in a detail not shown here. Equal values may be shown once. Active and inactive are the calls of the source.

Experiment [1] in a line: E. coli DRC41 culture turbidity changes, primary screen, E. coli filamentation inducer project, strain DRC41, OD650, 48 h (AID 1152).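 Further: E. coli MC1000 strain DRC41 lacking acrAB efflux pump and sulA.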 Conditions: E. coli DRC41 (acrAB sulA), higher = more signal, called active from +8 up or from −8 down.
A short description of experiment [2]: small-molecule binders of probe aLefty1, primary screen, biochemical, small-molecule microarray, 635/667 nm fluorescence (AID 1153).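 Further: score merges spot fluorescence with signal-to-noise ratio from the scanned slide images.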 The following applies: higher = more signal.
The nature of experiment [3]: PSAC antagonists in infected red cells, primary screen, cell-based, P. falciparum Indochina, OD700, 1 h (AID 1154). Conditions: P. falciparum Indochina infected RBC osmotic lysis, higher = more signal, called active from +8 up or from −8 down.
Experiment [4] can be described thus: PSAC antagonists in infected red cells, primary screen, cell-based, P. falciparum Indochina, OD700, 2 h (AID 1155).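 Further: lysis reports solute entry through the parasite surface anion channel PSAC; channel blockers reduce lysis of infected cells.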 Conditions: P. falciparum Indochina infected erythrocytes, osmotic lysis OD700; higher = more signal, called active from +8 up or from −8 down.
Experiment [5] is described as follows: osmotic lysis modulators in infected erythrocytes, primary screen, PSAC antagonist project, cell-based, P. falciparum Indochina, OD700, 3 h (AID 1156). Conditions: higher = more signal, called active from +8 up or from −8 down.
Experiment [6] is described as follows: PSAC antagonists in infected red cells, primary screen, cell-based, P. falciparum Indochina, OD700, 18 h (AID 1157). Conditions: P. falciparum Indochina infected erythrocytes, osmotic lysis OD700, 18 h; higher = more signal, called active from +8 up or from −8 down.
Experiment [7] in a line: modulators of S6 phosphorylation in cells, primary screen, cell-based, A549, cytoblot, luminescence, serum-stimulated (AID 1158).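 Further: serum-stimulated A549 lung adenocarcinoma cells; signal is phosphorylated S6 detected by cytoblot immunostaining with HRP secondary.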 Conditions: A549 phospho-S6 cytoblot, 5 h, higher = more signal.
In experiment [8] the target is NADPH oxidase 2 (Homo sapiens) (UniProt P04839). In words: NOX2-dependent H2O2 signal modulators, primary screen, NOX inhibitor project, cell-based, HEK293-NOX2, PMA-stimulated, Amplex Red fluorescence (AID 1159). Further: test concentration not given here. Conditions: 45 min, higher = more signal, called active from +8 up or from −8 down.
Experiment [9] has as its target NADPH oxidase 4 (Homo sapiens) (UniProt Q9NPH5). In words: NOX4-dependent H2O2 signal modulators, primary screen, NOX inhibitor project, cell-based, HEK293-NOX4, tetracycline-induced, Amplex Red fluorescence (AID 1160). Conditions: 45 min, higher = more signal, called active from +8 up or from −8 down.
Experiment [10] has as its target NADPH oxidase 5 (Homo sapiens) (UniProt Q96PH1). As to the kind of experiment: NOX5-dependent H2O2 signal modulators, primary screen, NOX inhibitor project, cell-based, HEK293-NOX5, Amplex Red fluorescence (AID 1161). Conditions: HEK293-NOX5, ionomycin, 45 min, higher = more signal.

Chain of NADPH oxidase 4 (Homo sapiens) (Q9NPH5 whole entry, looked up): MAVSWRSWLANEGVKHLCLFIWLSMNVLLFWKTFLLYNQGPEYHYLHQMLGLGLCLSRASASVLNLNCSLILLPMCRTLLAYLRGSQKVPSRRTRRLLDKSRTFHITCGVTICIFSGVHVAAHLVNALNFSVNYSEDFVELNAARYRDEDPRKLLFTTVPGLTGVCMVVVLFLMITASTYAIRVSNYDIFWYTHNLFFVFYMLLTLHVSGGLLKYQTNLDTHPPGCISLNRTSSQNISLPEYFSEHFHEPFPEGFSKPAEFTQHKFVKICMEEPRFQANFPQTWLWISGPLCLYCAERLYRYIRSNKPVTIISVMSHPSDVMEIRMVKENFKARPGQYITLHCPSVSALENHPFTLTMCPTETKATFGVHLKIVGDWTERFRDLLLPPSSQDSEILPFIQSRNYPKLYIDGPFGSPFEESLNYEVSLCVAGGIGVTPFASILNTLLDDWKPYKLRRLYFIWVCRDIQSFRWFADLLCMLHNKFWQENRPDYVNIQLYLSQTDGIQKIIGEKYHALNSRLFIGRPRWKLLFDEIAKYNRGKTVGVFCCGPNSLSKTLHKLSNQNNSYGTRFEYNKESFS
Chain of NADPH oxidase 5 (Homo sapiens) (Q96PH1 whole entry, looked up): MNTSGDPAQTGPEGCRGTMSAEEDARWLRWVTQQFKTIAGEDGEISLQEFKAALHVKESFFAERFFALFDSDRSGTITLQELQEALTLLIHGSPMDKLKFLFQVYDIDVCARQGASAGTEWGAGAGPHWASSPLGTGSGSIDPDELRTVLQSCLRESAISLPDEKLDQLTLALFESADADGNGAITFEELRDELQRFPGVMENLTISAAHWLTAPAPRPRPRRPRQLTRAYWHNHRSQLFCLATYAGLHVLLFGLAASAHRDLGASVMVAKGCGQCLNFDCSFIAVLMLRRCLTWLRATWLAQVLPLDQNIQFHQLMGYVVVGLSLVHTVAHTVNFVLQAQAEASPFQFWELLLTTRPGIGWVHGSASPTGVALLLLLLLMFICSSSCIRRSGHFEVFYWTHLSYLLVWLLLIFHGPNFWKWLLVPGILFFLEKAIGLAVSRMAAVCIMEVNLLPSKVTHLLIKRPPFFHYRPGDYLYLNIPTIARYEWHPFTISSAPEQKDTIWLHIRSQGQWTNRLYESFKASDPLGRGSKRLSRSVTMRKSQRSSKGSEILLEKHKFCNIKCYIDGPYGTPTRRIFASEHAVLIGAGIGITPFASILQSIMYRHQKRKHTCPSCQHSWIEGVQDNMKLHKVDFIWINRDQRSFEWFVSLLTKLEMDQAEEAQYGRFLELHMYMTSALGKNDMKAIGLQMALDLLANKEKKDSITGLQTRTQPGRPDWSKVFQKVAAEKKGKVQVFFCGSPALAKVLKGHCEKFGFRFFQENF
Chain of NADPH oxidase 2 (Homo sapiens) (P04839 whole entry, looked up): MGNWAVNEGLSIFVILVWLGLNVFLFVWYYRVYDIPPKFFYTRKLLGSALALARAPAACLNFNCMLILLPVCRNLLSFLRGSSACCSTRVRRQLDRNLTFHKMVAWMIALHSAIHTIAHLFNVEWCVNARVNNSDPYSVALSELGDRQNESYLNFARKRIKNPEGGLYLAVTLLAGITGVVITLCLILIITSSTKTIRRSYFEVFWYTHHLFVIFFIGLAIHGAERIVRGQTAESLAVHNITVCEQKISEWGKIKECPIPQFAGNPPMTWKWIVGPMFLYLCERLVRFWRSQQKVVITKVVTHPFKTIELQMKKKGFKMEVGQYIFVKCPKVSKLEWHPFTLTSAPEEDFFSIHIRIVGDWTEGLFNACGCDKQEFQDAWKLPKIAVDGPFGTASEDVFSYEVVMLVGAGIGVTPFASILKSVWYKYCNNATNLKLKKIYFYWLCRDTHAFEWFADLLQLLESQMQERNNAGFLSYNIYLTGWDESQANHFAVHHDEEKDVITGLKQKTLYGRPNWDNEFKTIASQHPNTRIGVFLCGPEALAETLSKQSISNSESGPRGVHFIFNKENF

Turning to `CC[C@@H]1C(Sc2ccccc2)C(C(=O)O)[C@H](c2ccc(C)cc2)N1S(=O)(=O)c1ccc(C)cc1` (stereo not given in full), the z-score in [1] is -1.08 (inactive) and -0.135 (inactive); in [3], 0.519 (inactive) and -0.178 (inactive); in experiment [4], 0.677 (inactive) and -0.514 (inactive); in experiment [5], -0.0111 (inactive) and -0.657 (inactive); in experiment [6], 0.683 (inactive) and -2.21 (inactive); in experiment [7], -0.473 and 0.388. Further, the z-score in experiment [8] is 0.668 (inactive) and 0.333 (inactive); in experiment [9] it was 0.464 (inactive) and 0.356 (inactive); in experiment [10] it was 2.07 and 0.173. Besides, the composite z-score in experiment [2] is 0.417 and -0.214.
Take `CCOC(=O)NN=C1C[C@@H](O)[C@@H](O)[C@@H]2[C@@H]3C(=O)N(Cc4ccc5c(c4)OCO5)C(=O)[C@@H]3CC[C@@H]12`: the z-score in [1] was 0.806 (inactive); in experiment [3] it was 6.5 (inactive); in experiment [4] it was 1.29 (inactive); in [5], 1.34 (inactive); in [6], 0.574 (inactive); in experiment [7], -0.403. Also, the figures for the z-score in experiment [8], in experiment [9] and in experiment [10] were -0.00897 (inactive), 0.786 (inactive) and 0.175, respectively. The composite z-score in experiment [2] is -0.14.
`O=c1n(-c2ccccc2)c(=O)n2n1CC[C@@H]1C(=NOC[C@@H](O)COCc3ccco3)[C@H]3O[C@H]3[C@@H](O)[C@@H]12`: the z-score in experiment [1] is -1.09 (inactive) and -0.282 (inactive); in experiment [3], 1.17 (inactive) and 0.288 (inactive); in experiment [4] it was -0.603 (inactive) and 0.191 (inactive); in [5], 1.74 (inactive) and 0.238 (inactive); in experiment [6] it was -2.3 (inactive) and 0.0983 (inactive); in experiment [7] it was 0.473 and -0.975. Besides, the z-score in experiment [8] was 1.06 (inactive) and 0.176 (inactive); in [9], 0.113 (inactive) and -2.01 (inactive); in experiment [10], 1.33 and -0.41. In addition, the composite z-score in experiment [2] was -0.0464 and -0.0626.
In the case of `CO[C@@H]1COC(=O)[C@H](Cc2ccccc2)NC(=O)CC=C[C@@H](C)[C@H](OC)COC(=O)[C@@H](C)NC(=O)CC=C[C@H]1C`, the z-score is -0.582 (inactive) and 0.887 (inactive) in experiment [1]; -0.712 (inactive) and -0.142 (inactive) in experiment [3]; -0.999 (inactive) and -0.463 (inactive) in experiment [4]; 0.932 (inactive) and 0.0469 (inactive) in [5]; -2.07 (inactive) and -1.44 (inactive) in experiment [6]; 0.758 and 0.682 in experiment [7]. Moreover, the z-score in experiment [8] was 0.0254 (inactive) and -0.582 (inactive); in experiment [9] it was 0.859 (inactive) and 0.551 (inactive); in [10] it was -0.106 and 0.66. Further, in [2], the composite z-score was -0.0536 and -0.425.
On to `CC(C)=NOC[C@@H](O)COCc1ccco1`, for which the z-score in experiment [1] is 0.534 (inactive); in experiment [3], 0.159 (inactive); in experiment [4], 0.365 (inactive); in experiment [5] it was -0.0924 (inactive); in experiment [6], 0.0967 (inactive); in [7] it was 0.566. Also, the values for the z-score in experiment [8], in experiment [9] and in experiment [10] were 0.0371 (inactive), 0.0915 (inactive) and 0.125, respectively. Moreover, in [2], the composite z-score stood at 0.843.
Turning to `C=C[C@H](OC)[C@@H](O)c1ccc(OCCO)cc1`, the z-score in experiment [1] is -0.389 (inactive) and 0.805 (inactive); in [3], 0.749 (inactive) and 0.142 (inactive); in [4], 0.305 (inactive) and 0.0012 (inactive); in [5], -0.442 (inactive) and -0.321 (inactive); in experiment [6], 0.0568 (inactive) and 0.352 (inactive); in [7], 0.136 and 0.135. Also, the z-score is 0.844 (inactive) and -0.354 (inactive) in experiment [8]; -1.32 (inactive) and -0.339 (inactive) in experiment [9]; -0.372 and 0.317 in experiment [10]. In addition, in experiment [2], the composite z-score was -0.328 and -0.147.
Consider `C=C[C@H](C)[C@@H](O)c1ccc(OCCO)cc1`, for which the z-score in experiment [1] was -0.454 (inactive) and -0.0821 (inactive); in experiment [3] it was 0.92 (inactive) and 1.14 (inactive); in experiment [4], 0.613 (inactive) and 0.0956 (inactive); in experiment [5] it was -0.642 (inactive) and -0.202 (inactive); in experiment [6], 0.232 (inactive) and 0.252 (inactive); in experiment [7], -0.248 and -0.5. Moreover, the z-score in experiment [8] was 0.149 (inactive) and -0.758 (inactive); in experiment [9], 0.101 (inactive) and -0.0609 (inactive); in [10], 0.297 and 0.492. For the same molecule, the composite z-score in [2] was -0.235 and -0.146.
Consider `COC(=O)[C@@]1(Cc2ccccc2)[C@H]2c3cc(C(=O)N(C)C)n(C[C@H](O)CO)c3C[C@H]2CN1C(=O)c1ccccc1`, for which the z-score in experiment [1] was -0.741 (inactive) and -1.44 (inactive); in [3] it was 0.67 (inactive) and 0.448 (inactive); in experiment [4], 0.324 (inactive) and 0.32 (inactive); in experiment [5], 1.28 (inactive) and 0.776 (inactive); in experiment [6] it was 0.789 (inactive) and 0.446 (inactive); in [7], -0.0187 and -0.333. Besides, the z-score in [8] was -0.0779 (inactive) and 0.104 (inactive); in [9] it was -3.17 (inactive) and -0.539 (inactive); in [10], -4.08 and -0.292. Besides, the composite z-score in [2] was 0.0903 and 0.415.
